# Test results from PubChem BioAssay (NCI).
# “And” between values parts separate entries of the source, which are not always exact repeats. Equal entries are not always repeated. About 79,000 compounds went through this panel and 15% of them were active in at least one assay; those are over-represented in the sample as a whole. Where a structure was tested more than once in an assay, its records may differ in their call. The source made the active and inactive calls. No stated cut-off is given here; in the data, active means growth inhibition above about 70%; inactive means the rest.
# Assays:
# [1] = NCI Yeast Anticancer Drug Screen. Data for the rad50 strain (AID 155);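 further: 0% = growth of vehicle-only cultures of the same strain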; settings: S. cerevisiae rad50 strain growth inhibition; at 50.0 µM; stronger effect = higher value
# Summary of the method: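 Yeast carrying a defined DNA repair defect were exposed to test compounds, and growth was compared with vehicle-treated controls to give percent inhibition.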
# [2] = NCI Yeast Anticancer Drug Screen. Data for the mec2-1 strain (AID 157); settings: S. cerevisiae mec2-1 strain, at 50.0 µM, stronger effect = higher value
# Summary of the method: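 Cells of the genetically defined mec2-1 yeast strain are incubated with test compound. Inhibition of growth is calculated against vehicle-treated controls.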
# [3] = NCI Yeast Anticancer Drug Screen. Data for the sgs1 mgt1 strain (AID 161);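 further: 0% = growth of cultures given vehicle only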; settings: S. cerevisiae sgs1 mgt1 strain, at 50.0 µM, stronger effect = higher value
# Summary of the method: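 Read-out: growth inhibition vs vehicle controls. Cells: mutant yeast strain deficient in DNA damage repair.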
# [4] = NCI Yeast Anticancer Drug Screen. Data for the cln2 rad14 strain (AID 165);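 further: 0% = growth equal to vehicle treated cultures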; settings: S. cerevisiae cln2 rad14 strain, at 50.0 µM, stronger effect = higher value
# Summary of the method: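 The screen exposed genetically defined yeast (cln2 rad14) to test compounds and scored growth inhibition relative to vehicle-treated controls.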
# [5] = NCI Yeast Anticancer Drug Screen. Data for the bub3 strain (AID 167); settings: S. cerevisiae bub3 mutant strain, at 50.0 µM, stronger effect = higher value
# Summary of the method: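 Compounds were applied to a genetically altered yeast strain carrying a cell-cycle control defect. Growth inhibition was scored against vehicle-treated controls.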
# [6] = NCI Yeast Anticancer Drug Screen. Data for the mlh1 rad18 strain (AID 175); settings: S. cerevisiae mlh1 rad18 strain growth inhibition; at 50.0 µM; stronger effect = higher value
# Summary of the method: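 Compound-treated yeast growth, normalised to vehicle controls. Strain bears defined DNA repair mutations.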
SMILES,growth inhibition [1],growth inhibition [2],growth inhibition [3],growth inhibition [4],growth inhibition [5],growth inhibition [6]
C[N+](C)(C)CC1CCC(C[N+](C)(C)C)C1=NO (stereo unspecified),-16.3% (inactive),11.1% (inactive),4.2% (inactive),13.2% (inactive),9.75% (inactive),-15.5% (inactive)
O=C(NCCNC(=O)Nc1ccccc1S(=O)(=O)F)Nc1ccccc1S(=O)(=O)F,-17% (inactive),-35.2% (inactive),-16.1% (inactive),6.55% (inactive),-32.1% (inactive),-13% (inactive)
N.N.N.N.N.N.[I-].[Os],23.5% (inactive),1.45% (inactive),5.4% (inactive),7.6% (inactive),1.25% (inactive),-2% (inactive)
CCn1/c(=N\N=O)sc2ccccc21,-4.1% (inactive),6.05% (inactive),-4.2% (inactive),-23.9% (inactive),-35.3% (inactive),3.6% (inactive)
CS(=O)(=O)OCCN(CCCl)c1cc(C(N)=O)c([N+](=O)[O-])cc1[N+](=O)[O-],-6.8% (inactive),-5.5% (inactive),5.45% (inactive),-16.4% (inactive),-11.4% (inactive),-1.65% (inactive)
CCCCC(CC)C(=O)O (stereo unspecified),-12.6% (inactive) and 33.9% (inactive),-0.3% (inactive) and 11.5% (inactive),-1.65% (inactive) and -1.3% (inactive),0.2% (inactive) and 6% (inactive),-13.7% (inactive) and 6.6% (inactive),-10.7% (inactive) and 7% (inactive)
NNc1cccc2c1CCC(N)C2 (stereo unspecified),-0.35% (inactive),21.7% (inactive),6.35% (inactive),-11.4% (inactive),5% (inactive),9.65% (inactive)
C=CC12CN(C)C3C4COC(CC41)C1(C(=O)Nc4ccccc41)C32 (stereo unspecified),1.25% (inactive) and -22.5% (inactive),-3.3% (inactive) and -18.6% (inactive),-7.35% (inactive),-13.5% (inactive),-11.6% (inactive),29.2% (inactive) and -19.2% (inactive)
CC1(C)CCC(C)(C)c2c1ccc(O)c2Cc1c(O)ccc2c1C(C)(C)CCC2(C)C,3.55% (inactive),-30.8% (inactive),-39% (inactive),-17.2% (inactive),-41.2% (inactive),-6.8% (inactive)
CC1(C)N=C(N)N=C(N)N1c1cccc(CCC(=O)Nc2ccc[n+](Cc3ccc(S(=O)(=O)F)cc3)c2)c1,-1.3% (inactive),-8.35% (inactive),13.4% (inactive),-17.8% (inactive),-9.55% (inactive),-11.9% (inactive)
COc1ccc2ccc3oc([N+](=O)[O-])cc3c2c1,14.8% (inactive),25.7% (inactive),-23.9% (inactive),-14% (inactive),-36% (inactive),-36% (inactive)
OCCN=Cc1ccccc1O.OCCN=Cc1ccccc1O.[Ni],32.2% (inactive),7.3% (inactive),17.9% (inactive),-26.4% (inactive),12.8% (inactive),18.4% (inactive)
CNC(=O)O/N=C/c1cccc(/C=N/OC(=O)NC)c1,-0.1% (inactive),14.3% (inactive),3.35% (inactive),49.5% (inactive),28.8% (inactive),11.2% (inactive)
CCOP(=O)(OCC)/C(C#N)=C/c1ncc[nH]1,-36.6% (inactive),-23.9% (inactive),-48% (inactive),19.7% (inactive),26.2% (inactive),-55.4% (inactive)
COc1ccc(C[As+](c2ccccc2)(c2ccccc2)c2ccccc2)cc1,97.8% (active),98.3% (active),97.4% (active),97% (active),93% (active),97.2% (active)
CC[CH2][Sn](=[O])[c]1ccccc1,61.6% (inactive),72% (active),57.1% (inactive),42.3% (inactive),50.6% (inactive),78.2% (active)
Nc1ccc([N+](=O)[O-])cc1[N+](=O)[O-],-24.9% (inactive),5.4% (inactive),-21.2% (inactive),-8.8% (inactive),0.6% (inactive),11% (inactive)
CC(=O)OC1CC(OC2C(O)CC(OC3C(O)CC(OC4CCC5(C)C(CCC6C5CCC5(C)C(C7=CC(=O)OC7)C(O)CC65O)C4)OC3C)OC2C)OC(C)C1OC1OC(CO)C(O)C(O)C1O (stereo unspecified),18.1% (inactive),8.8% (inactive),-12.8% (inactive),8.1% (inactive),21.8% (inactive),10.8% (inactive)
N#CCc1ccccc1,8.5% (inactive) and -45.5% (inactive),17.6% (inactive) and 3.2% (inactive),-7.35% (inactive) and -21.4% (inactive),13.7% (inactive) and 5.6% (inactive),15.4% (inactive) and -1.05% (inactive),4.85% (inactive) and -6.65% (inactive)
O=CNNC(=O)C(Cl)Cl,4.25% (inactive),-11.9% (inactive),-10.1% (inactive),-31.3% (inactive),-3.45% (inactive),8.9% (inactive)
CC12OCCN1CCO2,10.9% (inactive),-3.25% (inactive),11.8% (inactive),5.45% (inactive),12.8% (inactive),4% (inactive)

SMILES,growth inhibition [1],growth inhibition [2],growth inhibition [3],growth inhibition [4],growth inhibition [5],growth inhibition [6]
COP(=O)(OC)OC.COP(=O)(OC)OC.COP(=O)(OC)OC.COP(=O)(OC)OC.COP(=O)(OC)OC.COP(=O)(OC)OC.[Mn+2].[O-][Cl+3]([O-])([O-])O,43% (inactive),-35% (inactive),-17.1% (inactive),-14.9% (inactive),-18.2% (inactive),-9% (inactive)
O=C1C2C(C(=O)N1c1ccc(O)cc1)C1(Cl)C(Cl)=C(Cl)C2(Cl)C1(Cl)Cl (stereo unspecified),-0.45% (inactive),-11.8% (inactive),1.9% (inactive),-0.1% (inactive),-19.6% (inactive),1% (inactive)
O=C(Nc1ccc([As](=O)(O)O)cc1)Nc1cccc(Cl)c1Cl,37.9% (inactive),36.3% (inactive),-8% (inactive),0.3% (inactive),44.1% (inactive),34.9% (inactive)
CC(C)CCC[C@@H](C)[C@H]1CC[C@H]2[C@@H]3CC=C4C[C@@H](OC(=O)F)CC[C@]4(C)[C@H]3CC[C@]12C,19.9% (inactive),20.6% (inactive),42.5% (inactive),35.9% (inactive),26.9% (inactive),33.7% (inactive)
COc1ccc(C=C2C(=O)N(C)C(=O)N(C)C2=O)cc1,4.8% (inactive),2.1% (inactive),-13.2% (inactive),22.3% (inactive),28% (inactive),36.5% (inactive)
CNC(C)(C)Cc1ccc(Cl)cc1,33.5% (inactive),10.8% (inactive),27.9% (inactive),24.9% (inactive),4.6% (inactive),-0.45% (inactive)
COc1ccc(-c2nc(-c3ccc(N=Cc4ccc(N(CCCl)CCCl)cc4)cc3)cs2)cc1,58% (inactive),11.4% (inactive),57% (inactive),27.1% (inactive),11.5% (inactive),42.6% (inactive)
COC(=O)C1(C(=O)OC)ON1C(C)(C)C (stereo unspecified),-48.5% (inactive),-17.6% (inactive),-17.6% (inactive),-57.8% (inactive),-5% (inactive),-11.6% (inactive)
COc1cc2ccnc(C3(OC(=O)c4ccccc4)CCN(CCc4ccccc4)CC3)c2cc1OC,-1.3% (inactive),-7.15% (inactive),-21.9% (inactive),-17.1% (inactive),2.95% (inactive),-0.95% (inactive)
c1cc2c(cc1C1OCC3C(c4ccc5c(c4)OCO5)OCC13)OCO2 (stereo unspecified),75.1% (active) and 30.8% (inactive),74.6% (active) and -0.05% (inactive),82.5% (active) and 57.4% (inactive),44.4% (inactive) and 34.4% (inactive),81.5% (active) and 54.3% (inactive),67% (inactive) and 31.7% (inactive)
COc1cc(OC)cc(C(=O)Cc2c(C(=O)c3ccccc3)c3ccccc3n2C(=O)c2ccccc2)c1,-5.5% (inactive),-6% (inactive),0.1% (inactive),-50.3% (inactive),-2.15% (inactive),3.2% (inactive)
O=C(CCl)Nc1ccccc1Cl,39% (inactive),9.65% (inactive),25.9% (inactive),18.6% (inactive),55.8% (inactive),45.1% (inactive)
CCN1CN(c2ccccc2)C2(CCN(CC(CC3OCCO3)c3ccc(F)cc3)CC2)C1=O (stereo unspecified),28.5% (inactive),32.2% (inactive),51.9% (inactive),13.6% (inactive),47% (inactive),44.6% (inactive)
NC(=S)Nc1ccccc1,9.75% (inactive),-18% (inactive),-24.4% (inactive),-11.1% (inactive),8.65% (inactive),5.6% (inactive)
Cc1ccc(NC2=NCCS2)cc1Cl,3.05% (inactive),7.15% (inactive),12.1% (inactive),10.8% (inactive),10.2% (inactive),16.1% (inactive)
CS(=O)(=O)CS(=O)(=O)OCCF,5% (inactive),-12.4% (inactive),-10.6% (inactive),-9.55% (inactive),-29% (inactive),-33.2% (inactive)
CC(C)CC(=O)[O-].CC(C)CC(=O)[O-].N.N.N.N.[Co+3].[O-][Cl+3]([O-])([O-])[O-],-0.8% (inactive) and -12.4% (inactive),9.7% (inactive) and 11.6% (inactive),-28.9% (inactive) and -24.1% (inactive),10.3% (inactive) and 1.35% (inactive),15.8% (inactive) and -0.6% (inactive),-14.5% (inactive) and 2.55% (inactive)
O=c1nc2n(CCN(CCCl)CCCl)c3cc(Cl)c(Cl)cc3nc-2c(=O)[nH]1,38% (inactive),-1.65% (inactive),45% (inactive),34.6% (inactive),3.65% (inactive),26.4% (inactive)
COC(=O)Nc1nc2ccccc2[nH]1,-18.6% (inactive),-4.4% (inactive),-13% (inactive),4.2% (inactive),2.45% (inactive),7.15% (inactive)
CCCC[P+](C#Cc1ccccc1)(CCCC)CCCC,8.65% (inactive),3.5% (inactive),9.5% (inactive),3.75% (inactive),-3.2% (inactive),2% (inactive)
